The source of these data is ChEMBL document CHEMBL3988442, “University of Dundee, Small-Polar-MMV Screening Library” (2021).

Common to all, as to parameters: scale not given: direction of the effect not stated beside the values
In assay [1] the target is Protein translocase subunit SecA (Escherichia coli (strain K12)) (UniProt P10408). Description: Assay to Identify E. coli SecA ATPase Inhibitors. The following applies: 30 µM. The format is functional.
Assay [2] has as its target T1, Ubiquitin-activating enzyme e1, putative (Leishmania donovani (strain BPK282A1)) (UniProt E9BSI1).
T1 sequence (whole entry): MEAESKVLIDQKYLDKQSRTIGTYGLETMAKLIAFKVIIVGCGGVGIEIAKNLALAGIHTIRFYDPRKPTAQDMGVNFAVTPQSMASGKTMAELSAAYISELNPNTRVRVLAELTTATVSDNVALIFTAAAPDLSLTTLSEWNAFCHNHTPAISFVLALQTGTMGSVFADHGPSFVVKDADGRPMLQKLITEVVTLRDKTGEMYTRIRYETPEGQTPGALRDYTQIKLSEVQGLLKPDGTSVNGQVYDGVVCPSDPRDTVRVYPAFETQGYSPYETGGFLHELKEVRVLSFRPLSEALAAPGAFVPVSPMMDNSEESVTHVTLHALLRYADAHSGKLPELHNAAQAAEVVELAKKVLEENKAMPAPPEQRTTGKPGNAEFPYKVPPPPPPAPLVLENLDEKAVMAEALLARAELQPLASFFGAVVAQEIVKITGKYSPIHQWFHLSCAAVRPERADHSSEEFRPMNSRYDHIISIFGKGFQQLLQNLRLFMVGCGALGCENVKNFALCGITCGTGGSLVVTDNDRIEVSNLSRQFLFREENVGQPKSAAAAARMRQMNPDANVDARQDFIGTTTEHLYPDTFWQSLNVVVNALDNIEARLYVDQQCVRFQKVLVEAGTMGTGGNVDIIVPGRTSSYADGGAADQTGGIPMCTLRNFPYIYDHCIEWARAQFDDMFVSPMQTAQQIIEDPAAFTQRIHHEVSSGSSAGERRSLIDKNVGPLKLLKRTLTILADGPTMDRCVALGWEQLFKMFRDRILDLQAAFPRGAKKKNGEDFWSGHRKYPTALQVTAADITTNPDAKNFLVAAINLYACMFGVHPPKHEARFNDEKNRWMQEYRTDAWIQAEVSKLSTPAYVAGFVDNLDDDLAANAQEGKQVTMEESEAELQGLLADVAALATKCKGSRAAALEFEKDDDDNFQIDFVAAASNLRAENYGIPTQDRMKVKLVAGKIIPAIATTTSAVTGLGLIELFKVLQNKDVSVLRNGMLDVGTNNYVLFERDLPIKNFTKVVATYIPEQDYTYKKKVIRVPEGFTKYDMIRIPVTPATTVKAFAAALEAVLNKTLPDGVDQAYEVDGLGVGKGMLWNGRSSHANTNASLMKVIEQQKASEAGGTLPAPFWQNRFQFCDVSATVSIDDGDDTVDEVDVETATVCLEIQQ
Description: Leishmania donovani Ubiquitin Activating Enzyme (LdE1). The following applies: 30 µM. The format is functional.

Assay [3] concerns the target AMP-activated protein kinase, AMPK (Homo sapiens) (UniProt P54646+O43741+P54619+Q9UGJ0+Q9Y478+Q13131+Q9UGI9). Nature of the assay: AMP-dependent Kinase enzyme assay. An in vitro enzyme assay that detects ADP turnover that is directly proportional to AMPK activity. This uses naive AMPK that is activated during the assay with MK-8722. The format is functional. The following applies: 30 µM.

For assay [4], the target named is Sialic acid-binding Ig-like lectin 9 (Homo sapiens) (UniProt Q9Y336). Nature of the assay: Hs-Siglec9 ALPHAscreen SOP 20170721. As to conditions: 10 µM. Background: Bead proximity is the source of the signal in Alpha formats.
Sialic acid-binding Ig-like lectin 9 (Homo sapiens), sequence (Q9Y336 whole entry): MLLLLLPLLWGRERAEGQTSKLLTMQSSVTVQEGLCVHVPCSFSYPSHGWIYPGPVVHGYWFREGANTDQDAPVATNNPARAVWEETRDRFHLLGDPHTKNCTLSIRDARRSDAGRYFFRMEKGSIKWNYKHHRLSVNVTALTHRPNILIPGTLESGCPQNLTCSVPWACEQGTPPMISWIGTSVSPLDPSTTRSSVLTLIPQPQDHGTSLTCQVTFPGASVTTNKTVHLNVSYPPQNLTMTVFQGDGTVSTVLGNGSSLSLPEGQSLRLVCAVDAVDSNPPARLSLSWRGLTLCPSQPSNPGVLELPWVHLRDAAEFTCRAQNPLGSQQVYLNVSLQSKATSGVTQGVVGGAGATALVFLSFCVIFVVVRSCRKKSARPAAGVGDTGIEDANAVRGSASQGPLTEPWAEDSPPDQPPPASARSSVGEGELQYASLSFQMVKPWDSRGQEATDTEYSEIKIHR
A further assay deals with Trypanosoma cruzi. Description: Trypanosoma cruzi phosphomannomutase and mannose-1-phosphate guanylyltransferase assay. The following applies: 10 µM. The format is functional.
Assay [5] deals with T2, Arginase-2, mitochondrial (Homo sapiens) (UniProt P78540).
T2 sequence (whole entry): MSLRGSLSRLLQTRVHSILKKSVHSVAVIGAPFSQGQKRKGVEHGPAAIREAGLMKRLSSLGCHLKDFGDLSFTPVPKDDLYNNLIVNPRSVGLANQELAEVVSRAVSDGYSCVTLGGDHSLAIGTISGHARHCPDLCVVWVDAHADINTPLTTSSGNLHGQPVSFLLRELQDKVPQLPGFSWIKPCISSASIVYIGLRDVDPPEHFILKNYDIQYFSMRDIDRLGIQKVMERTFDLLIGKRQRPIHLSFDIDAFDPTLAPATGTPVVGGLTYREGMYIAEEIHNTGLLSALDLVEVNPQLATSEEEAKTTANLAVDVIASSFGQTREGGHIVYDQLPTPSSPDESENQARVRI
Nature of the assay: in vitro enzyme assay to detect the production of urea directly proportional to the activity of Arginase II. Further: in the data most compounds retested in dose-response had high values. The format is functional. The following applies: 33.3 µM.

The target of assay [6] is T3, Proteasome subunit beta (Trypanosoma cruzi) (UniProt O96673).
T3 sequence (whole entry): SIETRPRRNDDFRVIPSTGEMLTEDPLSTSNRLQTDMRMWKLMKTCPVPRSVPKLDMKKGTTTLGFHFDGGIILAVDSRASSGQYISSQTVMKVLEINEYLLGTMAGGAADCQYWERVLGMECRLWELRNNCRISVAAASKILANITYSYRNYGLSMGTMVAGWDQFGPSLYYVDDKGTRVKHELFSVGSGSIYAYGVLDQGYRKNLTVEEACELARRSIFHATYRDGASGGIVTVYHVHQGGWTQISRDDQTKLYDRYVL
Nature of the assay: Trypanosoma cruzi proteasome chymotrypsin-like activity (TcProtChymo) assay. Further: in the data most compounds retested in dose-response had high values. The format is functional. The following applies: 9.37 µM.

The species entered for a further assay is Homo sapiens. Nature of the assay: To identify inhibition of the IFN signalling (Jak-Stat) pathway via expression of an eGFP reporter gene under the control of an IFN-stimulated response element (ISRE) containing MxA promoter. The format is functional. The following applies: 30 µM.
Assay [7] addresses T4, Tyrosyl-tRNA synthetase, putative (Trypanosoma cruzi (strain CL Brener)) (UniProt Q4DSP6).
T4 sequence (whole entry): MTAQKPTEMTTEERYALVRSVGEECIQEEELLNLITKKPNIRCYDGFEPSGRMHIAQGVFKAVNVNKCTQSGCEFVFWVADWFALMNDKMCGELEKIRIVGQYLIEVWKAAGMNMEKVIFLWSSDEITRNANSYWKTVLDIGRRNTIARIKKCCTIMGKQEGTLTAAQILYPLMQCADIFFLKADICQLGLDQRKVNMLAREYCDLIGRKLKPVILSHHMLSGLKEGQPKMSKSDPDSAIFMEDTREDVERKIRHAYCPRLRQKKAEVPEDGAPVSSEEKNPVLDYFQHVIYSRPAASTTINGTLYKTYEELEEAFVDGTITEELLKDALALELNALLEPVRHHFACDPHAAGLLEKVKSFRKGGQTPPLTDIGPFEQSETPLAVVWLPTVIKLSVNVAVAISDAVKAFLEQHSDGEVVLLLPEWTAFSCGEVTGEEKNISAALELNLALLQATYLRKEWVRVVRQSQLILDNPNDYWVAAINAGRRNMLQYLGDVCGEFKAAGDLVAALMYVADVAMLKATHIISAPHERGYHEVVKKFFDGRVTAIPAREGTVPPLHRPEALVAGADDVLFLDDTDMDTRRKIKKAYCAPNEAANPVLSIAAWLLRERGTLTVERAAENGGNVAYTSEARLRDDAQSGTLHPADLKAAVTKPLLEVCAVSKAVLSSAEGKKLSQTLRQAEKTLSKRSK
Nature of the assay: Trypanosoma cruzi tyrosyl tRNA synthetase (TcYRS) _High Tyrosine SOP. Further: in the data most compounds retested in dose-response had high values. The format is functional. The following applies: 30 µM.

Assay [8] has as its target T4, Tyrosyl-tRNA synthetase, putative (Trypanosoma cruzi (strain CL Brener)). Nature of the assay: Trypanosoma cruzi tyrosyl tRNA synthetase (TcYRS) SOP. The format is functional. The following applies: 30 µM.
Assay [9] addresses Chromo domain-containing protein 1 (Saccharomyces cerevisiae (strain ATCC 204508 / S288c) (Baker's yeast)) (UniProt P32657). Nature of the assay: ScCHD-1 Enzyme Inhibition Assay. Further: in the data most compounds retested in dose-response had high values. The format is functional. As to conditions: 30 µM.

For some assays here: Results with a measured potency or affinity are listed apart.

Chromo domain-containing protein 1 (Saccharomyces cerevisiae (strain ATCC 204508 / S288c) (Baker's yeast)), sequence (P32657 whole entry, the tested form may be a part): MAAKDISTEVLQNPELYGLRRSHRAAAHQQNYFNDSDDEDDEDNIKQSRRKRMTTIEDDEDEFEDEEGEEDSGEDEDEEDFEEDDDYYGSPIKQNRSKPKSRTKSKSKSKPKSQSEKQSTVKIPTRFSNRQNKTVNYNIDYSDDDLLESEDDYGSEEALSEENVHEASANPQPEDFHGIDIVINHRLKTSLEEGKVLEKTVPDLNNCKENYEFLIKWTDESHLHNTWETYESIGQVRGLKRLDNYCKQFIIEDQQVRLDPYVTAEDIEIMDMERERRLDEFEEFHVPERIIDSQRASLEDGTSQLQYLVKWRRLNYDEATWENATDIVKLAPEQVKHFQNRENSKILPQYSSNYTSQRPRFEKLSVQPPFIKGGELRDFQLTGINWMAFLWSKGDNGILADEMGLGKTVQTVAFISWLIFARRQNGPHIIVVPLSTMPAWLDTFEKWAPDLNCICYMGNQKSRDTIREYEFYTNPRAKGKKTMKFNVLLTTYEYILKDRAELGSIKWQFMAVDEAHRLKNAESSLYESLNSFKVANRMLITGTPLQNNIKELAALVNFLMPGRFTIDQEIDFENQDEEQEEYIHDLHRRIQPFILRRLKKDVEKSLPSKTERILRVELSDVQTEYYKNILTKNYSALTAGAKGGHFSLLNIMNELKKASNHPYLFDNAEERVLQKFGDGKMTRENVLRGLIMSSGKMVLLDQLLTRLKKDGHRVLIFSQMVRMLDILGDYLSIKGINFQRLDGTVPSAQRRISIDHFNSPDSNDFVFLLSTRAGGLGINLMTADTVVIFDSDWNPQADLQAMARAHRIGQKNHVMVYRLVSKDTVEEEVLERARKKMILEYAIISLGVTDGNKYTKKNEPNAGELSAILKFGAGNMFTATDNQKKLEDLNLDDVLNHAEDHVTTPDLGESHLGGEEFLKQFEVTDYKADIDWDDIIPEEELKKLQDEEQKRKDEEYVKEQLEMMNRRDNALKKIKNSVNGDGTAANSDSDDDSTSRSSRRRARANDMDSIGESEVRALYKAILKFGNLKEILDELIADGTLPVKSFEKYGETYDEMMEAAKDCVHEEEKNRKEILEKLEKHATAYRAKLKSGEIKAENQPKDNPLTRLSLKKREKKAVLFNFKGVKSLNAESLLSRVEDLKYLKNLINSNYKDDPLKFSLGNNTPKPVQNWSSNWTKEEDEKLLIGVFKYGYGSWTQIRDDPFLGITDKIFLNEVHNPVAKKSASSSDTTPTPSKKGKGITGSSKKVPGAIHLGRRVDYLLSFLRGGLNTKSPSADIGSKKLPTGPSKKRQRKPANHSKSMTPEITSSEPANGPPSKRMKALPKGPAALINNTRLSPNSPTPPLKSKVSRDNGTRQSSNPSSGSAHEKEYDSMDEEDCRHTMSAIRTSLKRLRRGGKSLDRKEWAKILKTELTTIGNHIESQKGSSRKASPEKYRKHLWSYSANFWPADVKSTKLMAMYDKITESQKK
Protein translocase subunit SecA (Escherichia coli (strain K12)), sequence (P10408 whole entry): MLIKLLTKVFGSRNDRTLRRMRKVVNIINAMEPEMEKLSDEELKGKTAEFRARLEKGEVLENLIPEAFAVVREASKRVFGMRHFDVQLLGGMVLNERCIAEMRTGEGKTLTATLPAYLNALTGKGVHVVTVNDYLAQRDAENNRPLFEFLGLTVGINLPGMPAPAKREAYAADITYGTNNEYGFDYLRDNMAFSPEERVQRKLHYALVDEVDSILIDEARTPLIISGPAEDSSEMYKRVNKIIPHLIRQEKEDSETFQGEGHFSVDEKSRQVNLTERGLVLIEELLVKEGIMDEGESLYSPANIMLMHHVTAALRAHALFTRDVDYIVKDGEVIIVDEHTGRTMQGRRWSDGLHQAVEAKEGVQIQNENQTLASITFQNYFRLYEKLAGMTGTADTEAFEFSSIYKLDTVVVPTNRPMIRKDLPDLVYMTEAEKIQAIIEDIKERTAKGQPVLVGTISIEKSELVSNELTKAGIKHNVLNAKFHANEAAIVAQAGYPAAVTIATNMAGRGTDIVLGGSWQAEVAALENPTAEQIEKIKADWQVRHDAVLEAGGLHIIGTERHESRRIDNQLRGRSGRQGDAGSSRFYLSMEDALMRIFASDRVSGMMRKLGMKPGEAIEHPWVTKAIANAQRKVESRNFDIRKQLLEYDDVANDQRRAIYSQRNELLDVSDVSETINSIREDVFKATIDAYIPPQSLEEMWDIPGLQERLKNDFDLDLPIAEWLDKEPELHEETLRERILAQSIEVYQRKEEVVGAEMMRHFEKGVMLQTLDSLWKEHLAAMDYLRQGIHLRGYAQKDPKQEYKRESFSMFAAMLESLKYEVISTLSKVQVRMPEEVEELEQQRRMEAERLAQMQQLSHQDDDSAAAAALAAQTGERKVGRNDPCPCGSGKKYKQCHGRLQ

With `COc1cccc(CCNC(=O)CN2CCN(C)CC2C)c1` (stereo not given), the Percent Effect in [1] is -1.66%; in [2], 0%; in assay [3] it was -4.34%; in assay [4] it was -5.98%; in the assay on Trypanosoma cruzi it was -4.92%; in assay [5] it was 3.51%. In addition, the Percent Effect in [6] is 14.5%; in the assay listed under Homo sapiens, 18.7%; in [7], 4.95%; in assay [8], 15.8%; in assay [9], -5.6%.

In the case of `CN1CC2(COCCN(C(=O)c3ccco3)C2)OCC1=O` (stereo not given), the Percent Effect in assay [1] was -5.81%; in assay [2], 2.67%; in [3] it was -0.919%; in assay [4], -3.45%; in the assay with Trypanosoma cruzi, -5.99%; in [5], -55.4%. Moreover, the Percent Effect in [6] was 0.513%; in the assay filed under Homo sapiens, -7.28%; in assay [7], -3.12%; in assay [8] it was -2.5%; in assay [9], -2.77%.

For `CCN1CCN(C(=O)c2ccn(C)c(=O)c2)CC1`, the Percent Effect in assay [1] was -1.02%; in [2], 6.33%; in assay [3], 3.55%; in assay [4] it was -4.57%; in the assay on Trypanosoma cruzi, -4.62%; in assay [5] it was -1.07%. Further, the Percent Effect in assay [6] was 11.8%; in the assay filed under Homo sapiens, 21.1%; in assay [7], 4.17%; in assay [8], -5.06%; in assay [9] it was -16.7%.

For the compound `COCCCNC(=O)NCc1ccc(C)cc1`, the Percent Effect is -4.5% in assay [1]; 6.33% in [2]; -3.62% in assay [3]; -1.57% in assay [4]; -0.308% with Trypanosoma cruzi; -4.52% in assay [5]. Besides, the Percent Effect in assay [6] is 13.2%; in the assay listed under Homo sapiens, 1.42%; in assay [7], 5.21%; in assay [8], 17.7%; in assay [9], -28.6%.

Consider `CN(C(=O)C1CCCCC1)[C@@H]1CCC[C@@H](N2CCOCC2)[C@@H]1O`, for which the Percent Effect in assay [1] is -3.72%; in [2] it was 4.05%; in [3], 0.0373%; in assay [4], 6.37%; with Trypanosoma cruzi, 1.78%; in [5] it was -2.09%. Besides, the Percent Effect amounted to 6.86% in assay [6]; 8.21% in the assay filed under Homo sapiens; 1.07% in assay [7]; 3.9% in assay [8]; 74.8% in assay [9].

For the compound `CS(=O)(=O)NCCCNC(=O)c1cccnc1O`, the Percent Effect is -3.07% in [1]; 0% in assay [2]; -3.83% in assay [3]; -4.12% in assay [4]; 1.76% in the assay on Trypanosoma cruzi; 1.25% in assay [5]. Further, the Percent Effect in assay [6] was 16.6%; in the assay listed under Homo sapiens it was 6.15%; in assay [7] it was 7.92%; in [8] it was 8.54%; in [9], -4.62%.

In the case of `COc1cccc(N2CCN(C(=O)C(O)c3cccc(Cl)c3)CC2=O)c1` (stereo not given), the Percent Effect in assay [1] is 0.76%; in assay [2] it was 10.8%; in [3], -5.94%; in assay [4], -2.7%; with Trypanosoma cruzi it was -3.48%; in assay [5] it was -1.91%. For the same compound, the Percent Effect in [6] is 11.2%; in the assay filed under Homo sapiens, 22.3%; in assay [7], 4.76%; in [8], 0%; in [9], -1.09%.

Regarding `NC(=O)CCOc1nc(-c2ccccc2Cl)no1`, the Percent Effect in assay [1] is -6.94%; in assay [2] it was 2.74%; in assay [3], -11.9%; in assay [4], 31.6%; in the assay with Trypanosoma cruzi, 8.23%; in [5], -1.82%. Also, the Percent Effect in assay [6] is 8.87%; in the assay filed under Homo sapiens it was -2.22%; in assay [7], 4.3%; in assay [8], 15%; in assay [9], -6.33%.

In the case of `C=C(C)CN(Cc1cccc(O)c1)C1CCC(O)CC1` (stereo not given), the Percent Effect in assay [1] was -4.6%; in [2], 5.41%; in assay [3], -0.588%; in assay [4] it was 6.05%; in the assay on Trypanosoma cruzi it was -2.64%; in assay [5] it was -0.248%. Further, the Percent Effect in assay [6] is 6.44%; in the assay filed under Homo sapiens it was -11.6%; in assay [7], 2.15%; in assay [8], 6.17%; in [9], -4.17%.

For `O=C(NCCCn1cncn1)NCC(c1ccccc1)N1CCCC1` (stereo not given), the Percent Effect in assay [1] is -4.8%; in [2] it was 2.6%; in [3], -5.77%; in assay [4], -8.15%; with Trypanosoma cruzi, 5.58%; in assay [5], -2.32%. In addition, the Percent Effect in assay [6] is 14.6%; in the assay filed under Homo sapiens, 6.64%; in assay [7], 3.81%; in assay [8], 2.35%; in assay [9], -23.6%.
